The source made the active and inactive calls. The calls were made as follows: active = hit-call score of the fitted dose curve at least 0.9, where 1 is the maximum; inactive = score below 0.9.

Conditions in all cases: mRNA level, 48 h; actives raise or lower the signal
Read-out in experiment [1]: Insulin Like Growth Factor 1 (IGF1), IGF1 (gene 3479)
The experiment is described as follows: LTEA_HepaRG_IGF1: Life Technologies and Expression Analysis (LTEA) Assay for Insulin Like Growth Factor 1 (IGF1) using HepaRG (AID 2283506). In short, it runs like this:
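Differentiated HepaRG cells in serum-free induction medium, exposed 48 h in duplicate to 8 half-log concentrations up to 100 uM in 0.5% DMSO. IGF1 mRNA by Fluidigm qRT-PCR, normalised to ACTB, GAPDH and POLR2A.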

Read-out in experiment [2]: Intercellular Adhesion Molecule 1 (ICAM1), ICAM1 (gene 3383)
The experiment is described as follows: LTEA_HepaRG_ICAM1: Life Technologies and Expression Analysis (LTEA) Assay for Intercellular Adhesion Molecule 1 (ICAM1) using HepaRG (AID 2283507). In short, it runs like this:
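Differentiated human HepaRG cells in serum-free induction medium exposed 48 h in duplicate to 8 half-log concentrations (top 100 uM, 0.5% DMSO). ICAM1 mRNA quantified by TaqMan qRT-PCR, normalized to ACTB, GAPDH and POLR2A; bidirectional fitting versus DMSO.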

Read-out in experiment [3]: Insulin-like growth factor-binding protein 1 (IGFBP1), IGFBP1 (gene 3484)
Briefly: LTEA_HepaRG_IGFBP1: Life Technologies and Expression Analysis (LTEA) Assay for Insulin-like growth factor-binding protein 1 (IGFBP1) using HepaRG (AID 2283508). In short, it runs like this:
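HepaRG cells, plated 48 h then switched to serum-free induction medium, exposed in duplicate for 48 h to 8-point half-log series from 100 uM in 0.5% DMSO. mRNA measured by qRT-PCR, normalized to ACTB/GAPDH/POLR2A; bidirectional fit versus DMSO.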

Read-out in experiment [4]: Interleukin 6 (IL6), IL6 (gene 3569)
Briefly: LTEA_HepaRG_IL6: Life Technologies and Expression Analysis (LTEA) Assay for Interleukin 6 (IL6) using HepaRG (AID 2283509). In short, it runs like this: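 HepaRG cells exposed in duplicate for 48 h to eight half-log concentrations, top 100 uM, in 0.5% DMSO serum-free induction medium. mRNA measured by qRT-PCR, normalized to ACTB, GAPDH and POLR2A. Bidirectional fit versus DMSO.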

Read-out in experiment [5]: Interleukin 6 Receptor (IL6R), IL6R (gene 3570)
The experiment is described as follows: LTEA_HepaRG_IL6R: Life Technologies and Expression Analysis (LTEA) Assay for Interleukin 6 Receptor (IL6R) using HepaRG (AID 2283510).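 As to AC50: TaqMan qRT-PCR signal normalized to ACTB GAPDH and POLR2A housekeeping genes.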 The procedure, abridged:
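Differentiated HepaRG cells, plated 48 h, then exposed in duplicate for 48 h in serum-free induction medium to 8 half-log concentrations (top 100 uM, 0.5% DMSO). IL6R mRNA measured by TaqMan qRT-PCR, normalized to ACTB/GAPDH/POLR2A; bidirectional fit vs DMSO.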

Read-out in experiment [6]: Potassium channel subfamily K member 1 (KCNK1), KCNK1 (gene 3775)
The experiment is described as follows: LTEA_HepaRG_KCNK1: Life Technologies and Expression Analysis (LTEA) Assay for Potassium channel subfamily K member 1 (KCNK1) using HepaRG (AID 2283511). The procedure, abridged: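 Differentiated HepaRG cells, 48 h exposure in serum-free induction medium with 0.5% DMSO; 8 concentrations, half-log from 100 uM, duplicate. KCNK1 mRNA by qRT-PCR, normalized to ACTB, GAPDH, POLR2A; bidirectional fit vs DMSO.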

Read-out in experiment [7]: Keratin 19 (KRT19), KRT19 (gene 3880)
Briefly: LTEA_HepaRG_KRT19: Life Technologies and Expression Analysis (LTEA) Assay for Keratin 19 (KRT19) using HepaRG (AID 2283512). The procedure, abridged: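 Differentiated HepaRG cells in serum-free induction medium, exposed 48 h in duplicate to 8 half-log concentrations up to 100 uM in 0.5% DMSO. KRT19 mRNA by qRT-PCR, normalized to ACTB, GAPDH, POLR2A; bidirectional fit vs DMSO.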

Read-out in experiment [8]: JUN Transcription Factor, JUN (gene 3725)
The experiment is described as follows: LTEA_HepaRG_JUN: Life Technologies and Expression Analysis (LTEA) Assay for JUN Transcription Factor using HepaRG (AID 2283513). In short, it runs like this:
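HepaRG cells, 48 h post-plating, exposed 48 h in serum-free induction medium to 8-point half-log series (top 100 uM, 0.5% DMSO), duplicate; mRNA by qRT-PCR (TaqMan, Fluidigm), normalized to ACTB/GAPDH/POLR2A; bidirectional fit vs DMSO.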

Read-out in experiment [9]: Lipase C (LIPC), LIPC (gene 3990)
Briefly: LTEA_HepaRG_LIPC: Life Technologies and Expression Analysis (LTEA) Assay for Lipase C (LIPC) using HepaRG (AID 2283514). In short, it runs like this:
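HepaRG cells, 48 h after plating, treated in duplicate for 48 h in serum-free induction medium over 8 half-log concentrations from 100 uM, 0.5% DMSO. LIPC mRNA by TaqMan qRT-PCR normalized to ACTB/GAPDH/POLR2A; bidirectional fit versus DMSO.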

Read-out in experiment [10]: Lipoprotein lipase (LPL), LPL (gene 4023)
Briefly: LTEA_HepaRG_LPL: Life Technologies and Expression Analysis (LTEA) Assay for Lipoprotein lipase (LPL) using HepaRG (AID 2283515). In short, it runs like this: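 Differentiated HepaRG cells, plated 48 h, then exposed 48 h in serum-free induction medium to 8 concentrations (top 100 uM, half-log steps) in 0.5% DMSO, duplicate. LPL mRNA measured by qRT-PCR, normalized to ACTB, GAPDH and POLR2A.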

Read-out in experiment [11]: matrix metalloproteinase-10 (MMP10), MMP10 (gene 4319)
Briefly: LTEA_HepaRG_MMP10: Life Technologies and Expression Analysis (LTEA) Assay for matrix metalloproteinase-10 (MMP10) using HepaRG (AID 2283517). The procedure, abridged: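 Differentiated HepaRG cells in serum-free induction medium exposed 48 h in duplicate to 8-point half-log series up to 100 uM in 0.5% DMSO. mRNA quantified by qRT-PCR, normalised to ACTB, GAPDH, POLR2A; bidirectional fit versus DMSO.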

Read-out in experiment [12]: Paternally Expressed 10 (PEG10), PEG10 (gene 23089)
The experiment is described as follows: LTEA_HepaRG_PEG10: Life Technologies and Expression Analysis (LTEA) Assay for Paternally Expressed 10 (PEG10) using HepaRG (AID 2283520). In short, it runs like this:
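Differentiated HepaRG cells exposed 48 h in serum-free induction medium to eight half-log concentrations topping at 100 uM, 0.5% DMSO, in duplicate. PEG10 mRNA quantified by TaqMan qRT-PCR, normalized to ACTB, GAPDH and POLR2A; bidirectional fit versus DMSO.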

Read-out in experiment [13]: Protein phosphatase 2A (PPP2R4), PTPA (gene 5524)
Briefly: LTEA_HepaRG_PPP2R4: Life Technologies and Expression Analysis (LTEA) Assay for Protein phosphatase 2A (PPP2R4) using HepaRG (AID 2283522). The procedure, abridged:
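Differentiated human HepaRG cells in serum-free induction medium were exposed 48 h to 8 concentrations (top 100 µM, half-log steps, duplicate) in 0.5% DMSO. PPP2R4 mRNA was measured by TaqMan qRT-PCR, normalised to ACTB, GAPDH and POLR2A, and fitted bidirectionally versus DMSO.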

Read-out in experiment [14]: Phosphatase and tensin (PTEN), PTEN (gene 5728)
Briefly: LTEA_HepaRG_PTEN: Life Technologies and Expression Analysis (LTEA) Assay for Phosphatase and tensin (PTEN) using HepaRG (AID 2283523). The procedure, abridged:
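HepaRG cells, 48 h after plating, exposed in duplicate for 48 h in serum-free induction medium to 8 half-log concentrations up to 100 uM (0.5% DMSO). PTEN mRNA by qRT-PCR, normalized to ACTB, GAPDH, POLR2A; bidirectional fit versus DMSO.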

Read-out in experiment [15]: solute carrier (SLC22A1), SLC22A1 (gene 6580)
The experiment is described as follows: LTEA_HepaRG_SLC22A1: Life Technologies and Expression Analysis (LTEA) Assay for solute carrier (SLC22A1) using HepaRG (AID 2283524). In short, it runs like this:
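Differentiated human HepaRG cells in serum-free induction medium, exposed 48 h in duplicate to 8-point half-log series from 100 µM top in 0.5% DMSO. SLC22A1 mRNA by TaqMan qRT-PCR normalized to ACTB, GAPDH, POLR2A; bidirectional fit versus DMSO.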

Read-out in experiment [16]: Pyruvate Dehydrogenase Kinase 4 (PDK4), PDK4 (gene 5166)
The experiment is described as follows: LTEA_HepaRG_PDK4: Life Technologies and Expression Analysis (LTEA) Assay for Pyruvate Dehydrogenase Kinase 4 (PDK4) using HepaRG (AID 2283525). The procedure, abridged: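 HepaRG cells plated 48 h, then switched to serum-free induction medium and exposed in duplicate for 48 h to 8 half-log concentrations from 100 uM in 0.5% DMSO. PDK4 mRNA measured by qRT-PCR, normalized to ACTB, GAPDH and POLR2A; bidirectional fit versus DMSO.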

Read-out in experiment [17]: MicroRNA 122 (MIR122), gene 406906
The experiment is described as follows: LTEA_HepaRG_MIR122: Life Technologies and Expression Analysis (LTEA) Assay for MicroRNA 122 (MIR122) using HepaRG (AID 2283516). Also: the transcript read is the microRNA miR-122. In short, it runs like this: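 Differentiated human HepaRG cells in serum-free induction medium exposed 48 h to 8 half-log concentrations from 100 uM in 0.5% DMSO, duplicate. MIR122 quantified by Fluidigm TaqMan qRT-PCR, normalised to ACTB, GAPDH, POLR2A; fold change fitted bidirectionally versus DMSO.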

Read-out in the next experiment: MYC, MYC (gene 4609)
Briefly: LTEA_HepaRG_MYC: Life Technologies and Expression Analysis (LTEA) Assay for MYC using HepaRG (AID 2283518). In short, it runs like this:
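Differentiated HepaRG cells exposed 48 h in serum-free induction medium to 8 concentrations (top 100 uM, half-log steps; 0.5% DMSO), duplicate. MYC mRNA measured by Fluidigm qRT-PCR, normalized to ACTB, GAPDH, POLR2A; bidirectional fit versus DMSO.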

Read-out in experiment [18]: matrix metalloproteinase-3 (MMP3), MMP3 (gene 4314)
Briefly: LTEA_HepaRG_MMP3: Life Technologies and Expression Analysis (LTEA) Assay for matrix metalloproteinase-3 (MMP3) using HepaRG (AID 2283519). The procedure, abridged: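 HepaRG cells (~100,000/well) in serum-free induction medium were dosed in duplicate for 48 h with an 8-point half-log series from 100 uM, 0.5% DMSO. MMP3 mRNA was quantified by Fluidigm TaqMan qRT-PCR, normalized to three housekeeping genes.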

Read-out in experiment [19]: Nuclear factor NF-kappa-B p105 subunit (Homo sapiens) (UniProt P19838)
The experiment is described as follows: LTEA_HepaRG_NFKB1: Life Technologies and Expression Analysis (LTEA) Assay for Nuclear Factor Kappa B Subunit 1 (NFKB1) using HepaRG (AID 2283521).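 As to outcome: TaqMan qRT-PCR transcript normalised to ACTB GAPDH and POLR2A housekeeping genes.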 The procedure, abridged:
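NFKB1 transcript was measured by TaqMan qRT-PCR on Fluidigm arrays, normalised to three housekeeping genes and fitted in both directions against 0.5% DMSO. HepaRG cells were dosed in duplicate for 48 h in serum-free induction medium, eight half-log steps from 100 uM.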

Nuclear factor NF-kappa-B p105 subunit (Homo sapiens), sequence (P19838 whole entry, looked up): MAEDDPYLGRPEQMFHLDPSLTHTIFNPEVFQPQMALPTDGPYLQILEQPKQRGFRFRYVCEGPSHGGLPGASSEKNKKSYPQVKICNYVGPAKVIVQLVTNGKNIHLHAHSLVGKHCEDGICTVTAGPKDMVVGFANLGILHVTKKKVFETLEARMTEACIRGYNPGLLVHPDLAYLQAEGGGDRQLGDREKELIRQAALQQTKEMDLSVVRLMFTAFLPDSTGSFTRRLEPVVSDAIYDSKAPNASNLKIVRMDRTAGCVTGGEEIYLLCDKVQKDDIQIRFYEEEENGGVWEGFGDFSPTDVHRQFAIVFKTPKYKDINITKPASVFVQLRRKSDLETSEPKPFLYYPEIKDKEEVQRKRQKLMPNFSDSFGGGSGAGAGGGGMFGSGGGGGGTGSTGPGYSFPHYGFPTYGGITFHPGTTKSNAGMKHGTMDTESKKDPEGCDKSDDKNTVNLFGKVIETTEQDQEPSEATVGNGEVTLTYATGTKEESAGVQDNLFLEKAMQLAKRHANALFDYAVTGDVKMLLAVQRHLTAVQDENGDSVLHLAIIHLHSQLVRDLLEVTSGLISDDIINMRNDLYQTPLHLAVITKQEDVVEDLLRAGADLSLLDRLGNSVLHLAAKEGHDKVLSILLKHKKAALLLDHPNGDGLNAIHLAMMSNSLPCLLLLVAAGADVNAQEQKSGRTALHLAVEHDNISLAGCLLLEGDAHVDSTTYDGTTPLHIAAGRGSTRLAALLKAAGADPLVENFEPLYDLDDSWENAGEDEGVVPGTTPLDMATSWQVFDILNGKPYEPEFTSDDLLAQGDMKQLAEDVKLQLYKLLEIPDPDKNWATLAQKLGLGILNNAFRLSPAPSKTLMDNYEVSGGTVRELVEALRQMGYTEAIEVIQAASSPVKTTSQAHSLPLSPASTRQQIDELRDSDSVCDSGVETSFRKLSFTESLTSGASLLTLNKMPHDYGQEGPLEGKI

Take `CN(C)c1ccc(C(=C2C=CC(=[N+](C)C)C=C2)c2ccc(N(C)C)cc2)cc1`: the AC50 was 1.44 µM (active) in experiment [1]; 73.1 µM (active) in [2]; 3.64 µM (active) in [3]; 6.98 µM (active) in [4]; 12.5 µM (active) in [5]; 5.1 µM (active) in experiment [6]. Further, the AC50 in [7] is 4.74 µM (active); in experiment [8] it was 89.2 µM (active); in experiment [9] it was 3.01 µM (active); in [10], 36 µM (active); in experiment [11], 8.54 µM (active); in experiment [12], 6.63 µM (active). The AC50 in experiment [13] was 12.9 µM (active); in [14] it was 26.1 µM (active); in experiment [15] it was 3.62 µM (active); in experiment [16], 32.4 µM (active).
Turning to `COc1cc(C(=O)NC2CCN(C)CC2)ccc1Nc1ncc2c(n1)N(C1CCCC1)CC(F)(F)C(=O)N2C`, the AC50 was 83.7 µM (active) in [2]; 23.3 µM (active) in experiment [3]; 25.2 µM (active) in [4]; 86.4 µM (active) in experiment [5]; 12.3 µM (active) in experiment [7]; 25.9 µM (active) in experiment [8]. Also, the AC50 is 4.65 µM (active) in [9]; 14 µM (active) in [10]; 26.3 µM (active) in experiment [11]; 14.7 µM (active) with MYC, MYC (gene 4609); 4.65 µM (active) in experiment [18]; 11.7 µM (active) in [19]. Further, the AC50 was 11.9 µM (active) in [13], 12 µM (active) in experiment [14], 5.56 µM (active) in [15] and 22.2 µM (active) in [16]. Further, the molecule was classed as inactive in experiment [6], in [17] and in experiment [12].
`CCCCCCCCOc1ccc(C(=O)c2ccccc2)c(O)c1`: the call in experiment [1], in experiment [2], in experiment [3], in experiment [4], in experiment [5] and in experiment [6] was inactive. Besides, the outcome in experiment [7], in experiment [8], in experiment [9], in experiment [10], in [11] and in experiment [12] was inactive. Also, the molecule was called inactive in experiment [19], in experiment [13], in [14], in experiment [15] and in experiment [16].

The record behind these values is PubChem BioAssay (EPA / NIEHS).
